From PubChem BioAssay (NCATS) come the findings set out here.

Molecules are shown by their SMILES. Records with an inconclusive call do not appear. A number with no mark means an inactive call. Calls come from the whole dose curve; as a rule, active = well fitted curve in the direction sought with a large enough effect; inconclusive = small, poorly fitted or top-dose-only effect, or another doubt; inactive = no such curve, though single readings can be large; an effect the other way counts as inactive or inconclusive.

In the first assay the target is Aldehyde dehydrogenase, mitochondrial (Homo sapiens) (UniProt P05091). Briefly: qHTS for Inhibitors of the Aldehyde Dehydrogenase Family (ALDH2) Primary screen (AID 2061308).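 Note: plate controls were vehicle for no effect and reference inhibitor for full effect; nearly all actives have a fitted effect of over 55% in size.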 To be noted: ALDH2 enzyme inhibition qHTS, 1536-well; series mostly up to 56 µM; activity change, negative = inhibition: at the top concentration.
In the case of `Cc1ccc(OCCn2c(CCNC(=O)c3ccccc3)nc3ccccc32)cc1`, the “activity change, negative = inhibition” value is -6.42%.
Same read-out and setting: in the case of `O=C(Nc1ccc(-n2cncn2)c(C(F)(F)F)c1)Nc1nnc(-c2ccncc2)s1` it was -2.07%; in that of `COc1ccccc1-n1cnc2cc(C(=O)N3CCCCC3)ccc21`, 4.06%; in that of `C=C1C(=O)O[C@@H]2/C=C(\CO)CC/C=C(/C=O)C[C@@H](O)[C@@H]12`, 7.3%.
In the case of `Oc1ccc(CNc2cccc(C(F)(F)F)c2)c2cccnc12`, the “activity change, negative = inhibition” value is -29.6%.
Same read-out and setting: for `COc1ccc(C2Nc3ccccc3C(=O)N2Cc2ccc3c(c2)OCO3)cc1COc1c(C)cc(NC(C)=O)cc1C` (stereo not given) the value was 0.752%; for `CCCCNc1nc(C)nc2c1nc(-c1ccccc1)n2CCCN(CC)CC`, 5.3%; for `Cc1c(P(=S)(c2ccccc2)c2ccccc2)c2ccccc2n1C(=O)NCc1ccccc1`, -7.99%.
For `CCC(C)C(=O)Oc1cc(C)ccc1C1(COC(=O)C(C)C)CO1` (stereo not given), the “activity change, negative = inhibition” value is -7.82%.
Regarding `Cc1ccc(CC(=O)Nc2nc(-c3ccc4c(c3)CCN4C(=O)c3ccccc3C)c(C)s2)cc1C`, the “activity change, negative = inhibition” value is -11.7%.
With `CC1=C(C(=O)Nc2nc3ccccc3s2)C(c2[nH]ncc2Cl)N=C(Nc2nc3ccccc3o2)N1` (stereo not given), the “activity change, negative = inhibition” value was -10.1%.
As for `Cc1ccc(-c2cc(C(=O)NCc3ccccc3)c3ccccc3n2)cc1C`, the “activity change, negative = inhibition” value is 9.9%.
Same read-out and setting: in the case of `COc1cc(NC(=O)C(OC(=O)CNC(=O)c2ccccc2)c2ccccc2)cc(OC)c1` (stereo not given) it was 9.07%; in that of `N#Cc1nc(Nc2cc(F)cc(F)c2)c2ncn(CCCO)c2n1`, -3.04%.
As to `O=c1cc(CN2CCCN(c3ccc(C(F)(F)F)cn3)CC2)nc2ccccn12`, the “activity change, negative = inhibition” value was -3.13%.
Still for that read-out and setting: for `Cc1ccc(NS(=O)(=O)c2cccc(F)c2)cc1C` the value was -7.71%; for `COc1cccc(NC(=S)N2CCN(c3ccc4ccccc4n3)CC2)n1`, 3.66%.
With `CCCn1c(-c2ccc(F)cc2)nc2c(NCCN(CC)CC)nc(C)nc21`, the “activity change, negative = inhibition” value is 5.14%.
As to `N#Cc1ccc(-c2ccc(=O)n(CC(=O)NCCc3ccccc3)n2)cc1`, the “activity change, negative = inhibition” value was 4.62%.
Still for that read-out and setting: in the case of `Cn1c2cc(B(O)O)sc2c2cnn(Cc3c(F)cccc3F)c(=O)c21` it was 2.55%; in that of `O=C(O)CCCCCNC(=O)CSc1nnc(-c2ccc([S+](=O)([O-])N3CCCC3)cc2)n1-c1ccccc1`, -5.84%.
Consider `Cc1cn([C@H]2C[C@H](N[S+](=O)([O-])c3ccc4c(c3)OCCO4)[C@@H](CO)O2)c(=O)[nH]c1=O`, for which the “activity change, negative = inhibition” value was 7.89%.
The same measure, in the same setting: in the case of `Brc1sc2c(c1-c1nc3ccccc3s1)CCNC2` it was 7.13%.
On the same count and under the same terms, for `CNc1nc(-c2cccc3ccccc23)ccc1C#N` the value was 10.7%; for `COc1cccc(CNc2ccc([S+](=O)([O-])Nc3ccccc3)cc2)c1Cl`, -2.48%; for `Cc1ccc(S(=O)(=O)Nc2ccccc2C(=O)Nc2ccc(-c3ccccc3)nc2)cc1`, 0.142%.
On the same count and under the same terms, in the case of `Cc1ccc(-c2ccc(CNc3nc(-c4ccccc4C(C)C)nc4ccccc34)cc2)cn1` it was -12.1%; in that of `CC(=O)NC(c1cc(Cl)c2cccnc2c1O)C1CC1` (stereo not given), 5.8%.
Take `NC(=O)C1CCN(c2nc(-c3ccccc3Br)cs2)CC1`: the “activity change, negative = inhibition” value is 9.75%.
Same read-out and setting: in the case of `c1cncc(-c2ccc(CNc3nc(N4CCCC4)nc4ccccc34)cc2)c1` it was 9.79%; in that of `O=C1CCc2cc(S(=O)(=O)Nc3ccc4c(c3)OCCO4)ccc2N1`, 7.14%; in that of `NC(=O)C1CCN(c2nc(-c3ccccc3Cl)cs2)CC1`, -3.44%.
The same measure, in the same setting: in the case of `NC(=O)c1ccccc1C[C@H](C(=O)O)N1C(=O)c2ccc(C(=O)O)cc2C1=O` it was -4.43%; in that of `CCCCCn1ncc2c3sc(C)cc3n(C)c2c1=O`, 7.31%; in that of `Fc1cc(Nc2nc(-c3ccncc3)nc3ccccc23)ccc1OCC(F)(F)F`, 19.7%.
On the same count and under the same terms, for `CCc1cccc(CC)c1OCc1cc(C2Nc3ccccc3C(=O)N2Cc2ccco2)ccc1OC` (stereo not given) the value was -6.78%; for `COc1cccc(NC(=S)N2CCN(c3cc(C(F)(F)F)cc(C(F)(F)F)c3)CC2)n1`, 12.6%; for `CCNC(=O)c1ccc(-c2ccc3ncnc(NCc4ccc(C)o4)c3c2)o1`, -4.01%.
On to `COc1ccc(C2c3c(nc(C)[nH]c3=O)Oc3ccc4ccccc4c32)cc1OC` (stereo not given), for which the “activity change, negative = inhibition” value is 0.972%.
The same measure, in the same setting: in the case of `N#Cc1no[n+]([O-])c1-c1ccccc1` it was -6.97%.

The target of a further assay is Retinaldehyde dehydrogenase 3 (Homo sapiens) (UniProt P47895). Briefly: qHTS for Inhibitors of the Aldehyde Dehydrogenase Family (ALDH1A3) Primary screen (AID 2061315).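 Note: plate controls were DMSO vehicle for no effect and reference inhibitor for full effect.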 The note with it: ALDH inhibition qHTS; series mostly up to 56 µM; activity change, negative = inhibition: at the top concentration. For orientation: Quantitative high-throughput screening tests each substance at several concentrations.
As for `Cc1ccc(OCCn2c(CCNC(=O)c3ccccc3)nc3ccccc32)cc1`, the “activity change, negative = inhibition” value is 8.3%.
Same read-out and setting: for `O=C(Nc1ccc(-n2cncn2)c(C(F)(F)F)c1)Nc1nnc(-c2ccncc2)s1` the value was -1.91%; for `COc1ccccc1-n1cnc2cc(C(=O)N3CCCCC3)ccc21`, -4.57%; for `C=C1C(=O)O[C@@H]2/C=C(\CO)CC/C=C(/C=O)C[C@@H](O)[C@@H]12`, 5.06%.
Still for that read-out and setting: in the case of `Oc1ccc(CNc2cccc(C(F)(F)F)c2)c2cccnc12` it was -21.4%; in that of `COc1ccc(C2Nc3ccccc3C(=O)N2Cc2ccc3c(c2)OCO3)cc1COc1c(C)cc(NC(C)=O)cc1C` (stereo not given), -8.23%.
As for `CCCCNc1nc(C)nc2c1nc(-c1ccccc1)n2CCCN(CC)CC`, the “activity change, negative = inhibition” value was 11.2%.
Same read-out and setting: in the case of `Cc1c(P(=S)(c2ccccc2)c2ccccc2)c2ccccc2n1C(=O)NCc1ccccc1` it was -0.594%; in that of `CCC(C)C(=O)Oc1cc(C)ccc1C1(COC(=O)C(C)C)CO1` (stereo not given), 5.53%; in that of `Cc1ccc(CC(=O)Nc2nc(-c3ccc4c(c3)CCN4C(=O)c3ccccc3C)c(C)s2)cc1C`, 14.9%.
The same measure, in the same setting: in the case of `CC1=C(C(=O)Nc2nc3ccccc3s2)C(c2[nH]ncc2Cl)N=C(Nc2nc3ccccc3o2)N1` (stereo not given) it was 19.8%.
Still for that read-out and setting: for `Cc1ccc(-c2cc(C(=O)NCc3ccccc3)c3ccccc3n2)cc1C` the value was 10.1%.
As to `COc1cc(NC(=O)C(OC(=O)CNC(=O)c2ccccc2)c2ccccc2)cc(OC)c1` (stereo not given), the “activity change, negative = inhibition” value was -12.5%.
The same measure, in the same setting: for `N#Cc1nc(Nc2cc(F)cc(F)c2)c2ncn(CCCO)c2n1` the value was -3.73%; for `O=c1cc(CN2CCCN(c3ccc(C(F)(F)F)cn3)CC2)nc2ccccn12`, 10.6%.
On the same count and under the same terms, in the case of `Cc1ccc(NS(=O)(=O)c2cccc(F)c2)cc1C` it was 11.7%; in that of `COc1cccc(NC(=S)N2CCN(c3ccc4ccccc4n3)CC2)n1`, 12.3%.
The same measure, in the same setting: in the case of `CCCn1c(-c2ccc(F)cc2)nc2c(NCCN(CC)CC)nc(C)nc21` it was 19.2%; in that of `N#Cc1ccc(-c2ccc(=O)n(CC(=O)NCCc3ccccc3)n2)cc1`, -24.9%; in that of `Cn1c2cc(B(O)O)sc2c2cnn(Cc3c(F)cccc3F)c(=O)c21`, -11.7%.
For the compound `O=C(O)CCCCCNC(=O)CSc1nnc(-c2ccc([S+](=O)([O-])N3CCCC3)cc2)n1-c1ccccc1`, the “activity change, negative = inhibition” value was -4.32%.
On the same count and under the same terms, for `Cc1cn([C@H]2C[C@H](N[S+](=O)([O-])c3ccc4c(c3)OCCO4)[C@@H](CO)O2)c(=O)[nH]c1=O` the value was 0.0885%.
As for `Brc1sc2c(c1-c1nc3ccccc3s1)CCNC2`, the “activity change, negative = inhibition” value is 24.7%.
On the same count and under the same terms, in the case of `CNc1nc(-c2cccc3ccccc23)ccc1C#N` it was 1.82%; in that of `COc1cccc(CNc2ccc([S+](=O)([O-])Nc3ccccc3)cc2)c1Cl`, -5.28%.
Take `Cc1ccc(S(=O)(=O)Nc2ccccc2C(=O)Nc2ccc(-c3ccccc3)nc2)cc1`: the “activity change, negative = inhibition” value was -0.0212%.
The same measure, in the same setting: for `Cc1ccc(-c2ccc(CNc3nc(-c4ccccc4C(C)C)nc4ccccc34)cc2)cn1` the value was -8.67%; for `CC(=O)NC(c1cc(Cl)c2cccnc2c1O)C1CC1` (stereo not given), 19.6%; for `NC(=O)C1CCN(c2nc(-c3ccccc3Br)cs2)CC1`, -1.34%.
Still for that read-out and setting: for `c1cncc(-c2ccc(CNc3nc(N4CCCC4)nc4ccccc34)cc2)c1` the value was -18.8%; for `O=C1CCc2cc(S(=O)(=O)Nc3ccc4c(c3)OCCO4)ccc2N1`, 0.607%.
The same measure, in the same setting: for `NC(=O)C1CCN(c2nc(-c3ccccc3Cl)cs2)CC1` the value was -8.02%.
Take `NC(=O)c1ccccc1C[C@H](C(=O)O)N1C(=O)c2ccc(C(=O)O)cc2C1=O`: the “activity change, negative = inhibition” value was -2.77%.
The same measure, in the same setting: in the case of `CCCCCn1ncc2c3sc(C)cc3n(C)c2c1=O` it was -2.24%; in that of `Fc1cc(Nc2nc(-c3ccncc3)nc3ccccc23)ccc1OCC(F)(F)F`, 0.372%; in that of `CCc1cccc(CC)c1OCc1cc(C2Nc3ccccc3C(=O)N2Cc2ccco2)ccc1OC` (stereo not given), 5.64%.
As for `COc1cccc(NC(=S)N2CCN(c3cc(C(F)(F)F)cc(C(F)(F)F)c3)CC2)n1`, the “activity change, negative = inhibition” value was 38.1%.
With `CCNC(=O)c1ccc(-c2ccc3ncnc(NCc4ccc(C)o4)c3c2)o1`, the “activity change, negative = inhibition” value is 2.3%.
On to `COc1ccc(C2c3c(nc(C)[nH]c3=O)Oc3ccc4ccccc4c32)cc1OC` (stereo not given), for which the “activity change, negative = inhibition” value is 5.91%.
In the case of `N#Cc1no[n+]([O-])c1-c1ccccc1`, the “activity change, negative = inhibition” value was -2.51%.
